Data reported in PubChem BioAssay AID488832 (National Center for Advancing Translational Sciences (NCATS), 2010).
Records with an inconclusive call do not appear. Calls of active or inactive are those of the source. Calls come from the whole dose curve; as a rule, active = well fitted activation curve with a large enough effect; inconclusive = small, poorly fitted or top-dose-only effect; inactive = no such curve, though single readings can be large or run the other way.

Test: Confirmation Concentration-Response Assay for Enhancers of SMN2 Splice Variant Expression for Further Probe SAR
Settings: HEK293 SMN2 exon7-luciferase splicing reporter, luminescence, 30-36 h; series mostly up to 46.1 µM
Source text: NIH Chemical Genomics Center [NCGC] NIH Molecular Libraries Probe Production centers Network [MLPCN] MLPCN Grant: R03 MH084179-01 Assay Submitter (PI): Elliot Androphy NCGC Assay Overview: Spinal muscular atrophy (SMA) is caused by insufficient levels of the survival motor neuron protein SMN. The SMN locus on chromosome 5q13 contains two inverted copies of SMN called SMN1 and SMN2 which are 99% identical at the amino acid level. SMN1 is a fully functional protein and SMN2 skips exon 7 90% of the time. Skipping of exon 7 produces non-functional protein product. 10% of the SMN2 protein includes exon 7 and is fully functional. In the SMA disease state, mutations in the SMN1 locus are the cause of the disease state. Because only 10% of SMN2 is of the fully functional form, it is not sufficient to overcome the deficiency produced by the loss of the SMN1 product. A therapy that either increase the amount of SMN2 product made or to increase the inclusion of exon 7 has been proposed for the treatment of SMA. We have designed an assay to identify small molecules that can increase the amount of functional SMN2 product by appending a luciferase reporter gene after the native SMN2 gene, such that inclusion of exon 7 in the expressed product places the luciferase sequence in frame, thus generating functional luciferase enzyme.
NCGC Assay Protocol Summary: This screen utilizes a luciferase reporter gene assay, combining the promoter with the major portion of the native SMN2 cDNA (exons 1 -7, intron 8 , exon 8 fused to luciferase) stably expressed in HEK293 cells. Compounds that increase luciferase signal presumably enhance expression of the functional SMN2 splice variant. Passaging media contained DMEM w/ glutamax (+phenol red) 10% FCS, 1x pen/strep, 200 ug/ml hygro, 1x sodium pyruvate. Assay media contained DMEM w/ glutamax (-phenol red) 10% FCS, 1x pen strep, 1x pyruvate Sequence, Parameter, Value, Description (1) Cells, 5 uL, 2000 cells/well, 1536 TC treated White solid bottom plate (2) Time, 10-12 hours, 37C 5% CO2 (3) Compound, 23 nl, MLSMR Library (4) Control Compound, 23 nL, Sodium butyrate st 4.5mM (final) conc (5) Time, 30-36 hours, 37C 5% CO2 (6) Reagent, 3 ul, One Glo (TM) from Promega (7) Time, 5-15 minutes, Room temp (8) Detector, Viewlux: luminescent read, 60 second integration, high speed 2x binning Keywords: Spinal muscular atrophy, SMA, SMN2, high throughput screening, MLSMR, MLPCN, NIH Roadmap, qHTS and NCGC

Which Potency does the source give for `CN(C)c1cccc(-c2nnc(N3CCC(C(N)=O)CC3)s2)c1` here?
The Potency was 218 nM (active).

For `COc1ccccc1-c1csc(N2CCC(C(N)=O)CC2)n1`, which Potency is on record?
Its Potency is “inactive”.

Which Potency does the source give for `CC(C)Oc1cccc(-c2cnc(N3CCC(C(N)=O)CC3)s2)c1` here?
The Potency was 68.8 nM (active).

For `N#Cc1ccccc1-c1csc(N2CCC(C(N)=O)CC2)n1`, which Potency is on record?
The Potency was “inactive”.

With `Cc1cccc(-c2csc(N3CCC(C(N)=O)CC3)n2)c1` as the molecule, how does the Potency read?
The Potency was 15400 nM (active).

With `NC(=O)C1CCN(c2nccc(Cl)n2)CC1` as the molecule, how does the Potency read?
The Potency was “inactive”.

With `NC(=O)C1CCN(c2nc(-c3ccc4c(c3)CCO4)cs2)CC1` as the molecule, how does the Potency read?
Its Potency is 12200 nM (active).

Which Potency does the source give for `NC(=O)C1CCN(c2nc(-c3ccc(Oc4ccccc4)cc3)cs2)CC1` here?
The Potency was 4340 nM (active).

Which Potency does the source give for `Cc1ccc(-c2cnc(N3CCC(C(N)=O)CC3)s2)cc1` here?
Its Potency is 68.8 nM (active).

For `NC(=O)C1CCN(c2nc(-c3ccccc3[N+](=O)[O-])cs2)CC1`, which Potency is on record?
The Potency was 15400 nM (active).

For `CC(=O)C1CCN(c2ncc(-c3ccc4c(c3)OCCCO4)s2)CC1`, which Potency is on record?
Its Potency is “inactive”.

Which Potency does the source give for `NC(=O)C1CCN(c2ncc(-c3ccc4c(c3)OCCO4)s2)CC1` here?
Its Potency is 86.7 nM (active).

Which Potency does the source give for `COc1cccc(-c2csc(N3CCC(C(N)=O)CC3)n2)c1` here?
The Potency was 1090 nM (active).

With `O=C(Nc1ccccc1)C1CCN(c2ncc(-c3ccc4c(c3)OCCCO4)s2)CC1` as the molecule, how does the Potency read?
The Potency was 48.7 nM (active).

For `CN(C)c1cccc(-c2ncnc(N3CCC(C(N)=O)CC3)n2)c1`, which Potency is on record?
The Potency was 772 nM (active).

For `NC(=O)C1CCN(c2ncc(-c3ccc(Cl)cc3)s2)CC1`, which Potency is on record?
Its Potency is 137 nM (active).

For `CC(=O)N1CCN(c2nc(-c3ccc(Br)cc3)cs2)CC1`, which Potency is on record?
Its Potency is 2440 nM (active).

Which Potency does the source give for `CC(C)(C)OC(=O)NC1CCN(c2nc(-c3ccc(Br)cc3)cs2)CC1` here?
The Potency was “inactive”.

With `c1c[nH]c(C2CCN(c3ncc(-c4ccc5c(c4)OCCCO5)s3)CC2)n1` as the molecule, how does the Potency read?
Its Potency is 2180 nM (active).

With `NC(=O)C1CCN(c2nc(-c3cccc4ccccc34)cs2)CC1` as the molecule, how does the Potency read?
Its Potency is “inactive”.

Which Potency does the source give for `CC(C)Oc1cccc(-c2csc(N3CCC(C(N)=O)CC3)n2)c1` here?
Its Potency is 688 nM (active).

For `O=C(NCCCc1ccccc1)C1CCN(c2nc(-c3ccc(Br)cc3)cs2)CC1`, which Potency is on record?
Its Potency is “inactive”.

For `CNC(=O)C1CCN(c2nc(-c3ccc(Br)cc3)cs2)CC1`, which Potency is on record?
The Potency was 4870 nM (active).

For `CCOC(=O)C1CCN(c2nc(-c3ccc(Br)cc3)cs2)CC1`, which Potency is on record?
Its Potency is 4870 nM (active).

With `CN(C)c1cccc(-c2cnc(N3CCC(C(N)=O)CC3)nc2)c1` as the molecule, how does the Potency read?
The Potency was 547 nM (active).

Which Potency does the source give for `NC(=O)C1CCN(c2nc(-c3ccc(N)cc3)cs2)CC1` here?
Its Potency is “inactive”.

For `CC(=O)C1CCN(c2ncc(-c3cccc(N(C)C)c3)s2)CC1`, which Potency is on record?
The Potency was 2740 nM (active).

For `CN(C)c1cccc(-c2ccnc(N3CCC(C(N)=O)CC3)n2)c1`, which Potency is on record?
Its Potency is 688 nM (active).

With `NC(=O)C1CCN(c2ncnc(-c3ccc4c(c3)OCCCO4)n2)CC1` as the molecule, how does the Potency read?
Its Potency is 2440 nM (active).

For `NC(=O)C1CCN(c2ncc(-c3cccc(N4CCCC4)c3)s2)CC1`, which Potency is on record?
Its Potency is 345 nM (active).

Which Potency does the source give for `O=C(NCc1ccccc1)C1CCN(c2nc(-c3ccc(Br)cc3)cs2)CC1` here?
The Potency was “inactive”.

Which Potency does the source give for `NC(=O)C1CCN(c2ncc(-c3ccc4c(c3)OCO4)s2)CC1` here?
Its Potency is 48.7 nM (active).

With `NC(=O)C1CCN(c2nc(-c3ccc4c(c3)OCCCO4)cs2)CC1` as the molecule, how does the Potency read?
The Potency was 487 nM (active).

For `NC(=O)N1CCN(c2nc(-c3ccc(Br)cc3)cs2)CC1`, which Potency is on record?
Its Potency is 13700 nM (active).

Which Potency does the source give for `CC(C)Oc1cccc(-c2ccnc(N3CCC(C(N)=O)CC3)n2)c1` here?
The Potency was 154 nM (active).

For `NC(=O)C1CCN(c2nc(-c3ccc4c(c3)OCO4)cs2)CC1`, which Potency is on record?
Its Potency is 1370 nM (active).

Which Potency does the source give for `CN(C)c1cccc(-c2ncc(F)c(N3CCC(C(N)=O)CC3)n2)c1` here?
The Potency was 2440 nM (active).

With `NC(=O)C1CCN(c2nc(-c3ccc(C(F)(F)F)cc3)cs2)CC1` as the molecule, how does the Potency read?
Its Potency is 867 nM (active).

Which Potency does the source give for `NC(=O)C1CCN(c2nc(-c3ccc(N4CCCCC4)nc3)cs2)CC1` here?
Its Potency is 3450 nM (active).

With `NC(=O)C1CCN(c2ncc(Br)s2)CC1` as the molecule, how does the Potency read?
Its Potency is “inactive”.
